Among all 3,200 compounds or so, about 300 (9.4%) showed activity. The sample as a whole holds a higher share of actives than the screen did.
System: A673/TR/shEF
Assay: cell viability (LOESS-normalised, relative to median of negative controls) (log2 ratio); higher = more viable cells (less compound effect), active = hit call of the paper (over 3 MAD below the median)
Details: treatment time: 72 h
Summary of the method: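 Doxycycline, present or absent from 24 h before compounds, was used to induce EWS-FLI1 shRNA knockdown in A673/TR/shEF Ewing sarcoma cells at 1,500 per well in 384-well plates. Cells then received library compounds at two or more concentrations, or DMSO controls, for three days. Viability was measured by CellTiter-Glo luminescence on an Envision reader, and per-plate LOESS correction, division by the negative-control median and log2 transformation followed.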

[1] = 0.103 µM, library screen: screen3, EWS-FLI1 expression: high (no doxycycline)
[2] = 0.103 µM, library screen: screen3, EWS-FLI1 expression: low (doxycycline-induced shRNA knockdown)
[3] = 0.308 µM, library screen: screen3, EWS-FLI1 expression: high (no doxycycline)
[4] = 0.308 µM, library screen: screen3, EWS-FLI1 expression: low (doxycycline-induced shRNA knockdown)
[5] = 0.926 µM, library screen: screen3, EWS-FLI1 expression: high (no doxycycline)
[6] = 0.926 µM, library screen: screen3, EWS-FLI1 expression: low (doxycycline-induced shRNA knockdown)
[7] = 2.8 µM, library screen: screen3, EWS-FLI1 expression: high (no doxycycline)
[8] = 2.8 µM, library screen: screen3, EWS-FLI1 expression: low (doxycycline-induced shRNA knockdown)
[9] = 8.3 µM, library screen: screen3, EWS-FLI1 expression: high (no doxycycline)
[10] = 8.3 µM, library screen: screen3, EWS-FLI1 expression: low (doxycycline-induced shRNA knockdown)
[11] = 25 µM, library screen: screen3, EWS-FLI1 expression: high (no doxycycline)
[12] = 25 µM, library screen: screen3, EWS-FLI1 expression: low (doxycycline-induced shRNA knockdown)
[13] = 0.25 µM, library screen: screen1, EWS-FLI1 expression: high (no doxycycline)
[14] = 0.25 µM, library screen: screen1, EWS-FLI1 expression: low (doxycycline-induced shRNA knockdown)
[15] = 2.5 µM, library screen: screen1, EWS-FLI1 expression: high (no doxycycline)
[16] = 2.5 µM, library screen: screen1, EWS-FLI1 expression: low (doxycycline-induced shRNA knockdown)
[17] = 0.25 µM, library screen: screen2, EWS-FLI1 expression: high (no doxycycline)
[18] = 0.25 µM, library screen: screen2, EWS-FLI1 expression: low (doxycycline-induced shRNA knockdown)
[19] = 2.5 µM, library screen: screen2, EWS-FLI1 expression: high (no doxycycline)
[20] = 2.5 µM, library screen: screen2, EWS-FLI1 expression: low (doxycycline-induced shRNA knockdown)
[21] = 0.025 µM, library screen: screen1, EWS-FLI1 expression: high (no doxycycline)
[22] = 0.025 µM, library screen: screen1, EWS-FLI1 expression: low (doxycycline-induced shRNA knockdown)
[23] = 25 µM, library screen: screen1, EWS-FLI1 expression: high (no doxycycline)
[24] = 25 µM, library screen: screen1, EWS-FLI1 expression: low (doxycycline-induced shRNA knockdown)
[25] = 0.025 µM, library screen: screen2, EWS-FLI1 expression: high (no doxycycline)
[26] = 0.025 µM, library screen: screen2, EWS-FLI1 expression: low (doxycycline-induced shRNA knockdown)
[27] = 25 µM, library screen: screen2, EWS-FLI1 expression: high (no doxycycline)
[28] = 25 µM, library screen: screen2, EWS-FLI1 expression: low (doxycycline-induced shRNA knockdown)

Measured: cell viability (log2)

[Na+].[Na+].[Na+].[O]=[V]([O-])([O-])[O-]
inactive: [1] 0.0642 | [2] 0.11 | [3] -0.00412 | [4] 0.0414 | [5] 0.0791 | [6] 0.0822 | [7] 0.0816 | [8] 0.153 | [9] 0.102 | [10] 0.022 | [11] 0.0273 | [12] 0.0301

O=C(Nc1ccncc1)c1cc(-c2ccccc2)nc2ccccc12
inactive: [13] 0.0994 | [14] 0.0756 | [15] 0.0606 | [16] -0.00485

COC(=O)C[C@H]1C(C)(C)C(OC)=C2CC3=C4CC(=O)O[C@@H](c5ccoc5)[C@]4(C)CCC3[C@@]1(C)C2=O (stereo partly specified)
inactive: [13] 0.0817 | [14] 0.1 | [15] 0.101 | [16] 0.109

Nc1ncnc2c1nc(Br)n2C1OC2COP(=O)(O)OC2C1O (stereo unspecified)
inactive: [17] 0.279 | [18] 0.0361 | [19] 0.103 | [20] 0.0822

CC1=C(/C=C/C(C)=C/C=C/C(C)=C/C=C/C=C(C)/C=C/C=C(C)/C=C/[C@@]23O[C@]2(C)C[C@@H](O)CC3(C)C)C(C)(C)C[C@H](O)C1
inactive: [13] 0.0858 | [14] 0.0984 | [15] 0.143 | [16] 0.132

COc1ccc2c(c1)[C@@]1(C)CCC(=O)C[C@@H]1CC2
inactive: [13] 0.0574 | [14] 0.0238 | [15] 0.0895 | [16] 0.0859

CC(C)c1ccc2c(c1)CCC1C(C)(CN)CCCC21C (stereo unspecified)
inactive: [13] 0.0133 | [14] -0.0819 | [15] 0.122 | [16] 0.00337

Fc1cccc(CN(C2=NCCN2)c2c(Cl)cccc2Cl)c1
inactive: [17] 0.243 | [18] 0.118 | [19] 0.138 | [20] 0.0968

CC(=O)/C=C/C1C(C)(O)CCC2C(C)(C)CCCC21C (stereo unspecified)
inactive: [13] 0.0886 | [14] 0.136 | [15] 0.148 | [16] 0.139

COc1cccc(C(=O)NCCN2CCN(c3ccc(Cl)cc3)CC2)c1
inactive: [17] 0.184 | [18] 0.2 | [19] 0.0849 | [20] 0.0867

Cc1nc(Nc2ncc(C(=O)Nc3c(C)cccc3Cl)s2)cc(N2CCN(CCO)CC2)n1
inactive: [1] -0.00181 | [2] -0.0394 | [3] -0.125 | [4] -0.364
active: [5] -0.395 | [6] -0.907 | [7] -0.393 | [8] -1.27 | [9] -0.457 | [10] -1.34 | [11] -0.706 | [12] -1.33

O=C(O)c1cn(-c2ccccc2)nc1-c1ccc(F)cc1
inactive: [13] 0.0839 | [14] -0.00121 | [15] 0.0458 | [16] -0.135

O=S(=O)(NCCNC/C=C/c1ccc(Br)cc1)c1cccc2cnccc12
inactive: [21] 0.026 | [22] 0.000211 | [13] 0.096 | [14] 0.0474 | [17] 0.108 | [18] 0.000615 | [15] 0.0846 | [16] -0.0121 | [19] 0.194 | [20] 0.0705 | [23] 0.00409 | [24] 0.217

NC(N)=NCCNS(=O)(=O)c1cccc2cnccc12
inactive: [21] 0.216 | [22] 0.0306 | [13] 0.259 | [14] 0.000334 | [17] 0.159 | [18] 0.0697 | [16] 0.117 | [19] 0.11 | [20] 0.0282 | [24] 0.0777
active: [15] -0.325 | [23] -0.105

CNCCNS(=O)(=O)c1cccc2cnccc12
inactive: [21] 0.0336 | [22] 0.0964 | [13] 0.0201 | [14] 0.0846 | [17] 0.191 | [18] 0.0995 | [15] -0.0144 | [16] 0.076 | [19] 0.114 | [20] 0.037 | [23] -0.0615 | [24] -0.521

NCCNS(=O)(=O)c1cccc2cnccc12
active: [15] -0.101
inactive: [21] 0.261 | [22] -0.0195 | [13] 0.263 | [14] -0.0436 | [17] 0.125 | [18] 0.144 | [16] 0.0153 | [19] 0.077 | [20] 0.0865 | [23] -0.0355 | [24] 0.14

C[C@@H]1CC[C@@]2(OC1)O[C@H]1C[C@H]3[C@@H]4CC[C@@H]5C[C@@H](O)CC[C@]5(C)[C@H]4CC[C@]3(C)[C@H]1[C@@H]2C
inactive: [13] 0.0641 | [14] 0.0518 | [15] 0.077 | [16] 0.0287

CSc1nnc(-c2ccccc2)c(-c2ccccc2)n1
inactive: [13] 0.103 | [14] 0.00324 | [15] 0.0984 | [16] 0.0395

COc1cc(OC)c2c(c1)O[C@H](c1cc(OC)c(OC)c(OC)c1)[C@H](OC(=O)c1cc(OC)c(OC)c(OC)c1)C2
inactive: [13] 0.0414 | [14] 0.0159 | [15] 0.0705 | [16] -0.00627

CC1OC(OC2C(O)COC(OC3C(C)OC(OC4C(OC(=O)C56CCC(C)(C)CC5C5=CCC7C8(C)CCC(OC9OC(CO)C(O)C(O)C9O)C(C)(C)C8CCC7(C)C5(C)CC6O)OCC(O)C4O)C(O)C3O)C2O)C(O)C(O)C1O (stereo unspecified)
inactive: [13] 0.0486 | [14] 0.0258 | [15] 0.0372 | [16] 0.223

COC(=O)c1c(C)c2c(c(C)c1OC)OC(=O)c1c(C)c(Cl)c(OC)c(Cl)c1O2
inactive: [13] 0.0616 | [14] 0.043 | [15] 0.0828 | [16] 0.0347

Cc1cn([C@H]2C=C[C@@H](CO)O2)c(=O)[nH]c1=O
inactive: [1] -0.00295 | [2] 0.0515 | [17] 0.197 | [18] 0.032 | [3] -0.0178 | [4] 0.0223 | [5] 0.0714 | [6] 0.0163 | [19] 0.101 | [20] 0.0899 | [7] 0.0507 | [8] 0.0197 | [9] 0.102 | [10] 0.0821 | [11] 0.0208 | [12] 0.0668

O=c1[nH]c(=O)n([C@H]2C[C@H](O)[C@@H](CO)O2)cc1Br
inactive: [17] 0.238 | [18] 0.0517 | [19] 0.037 | [20] 0.0646

Cc1cn([C@@H]2C[C@@H](O)[C@H](CO)O2)c(=O)[nH]c1=O
inactive: [1] 0.207 | [2] 0.0457 | [3] 0.0611 | [4] 0.118 | [5] 0.128 | [6] 0.0817 | [7] 0.203 | [8] 0.115 | [9] 0.177 | [10] 0.101 | [11] 0.139 | [12] 0.167

O=c1[nH]c(=O)n([C@H]2C[C@H](O)[C@@H](CO)O2)cc1/C=C/Br
inactive: [17] 0.184 | [18] 0.138 | [19] 0.072 | [20] 0.108

O=c1[nH]c(=O)n([C@H]2C[C@H](O)[C@@H](CO)O2)cc1F
active: [13] -1.07 | [17] -0.231 | [3] -0.266 | [5] -0.534 | [15] -1.48 | [19] -0.805 | [7] -0.621 | [9] -0.85 | [27] -0.944 | [11] -1.03
inactive: [25] 0.0911 | [26] 0.0185 | [1] 0.0528 | [2] 0.0374 | [14] 0.23 | [18] 0.103 | [4] 0.079 | [6] 0.0595 | [16] 0.156 | [20] 0.138 | [8] 0.0813 | [10] 0.0595 | [28] -0.0409 | [12] 0.0541

O=c1[nH]c(=O)n([C@H]2C[C@H](O)[C@@H](CO)O2)cc1C(F)(F)F
inactive: [1] 0.105 | [2] 0.105 | [13] -0.0346 | [14] 0.0988 | [3] 0.134 | [4] 0.147 | [5] 0.108 | [6] 0.0588 | [15] 0.0509 | [16] 0.029 | [7] 0.0746 | [8] 0.0921 | [9] 0.0584 | [10] 0.048 | [12] 0.124
active: [11] -0.362

CCc1cn([C@H]2C[C@H](O)[C@@H](CO)O2)c(=O)[nH]c1=O
inactive: [25] 0.0952 | [26] 0.0914 | [13] 0.152 | [14] 0.0662 | [17] 0.0236 | [18] 0.0662 | [15] 0.079 | [16] 0.152 | [19] 0.176 | [20] 0.0177 | [27] -0.0289 | [28] 0.0946

Cc1cn([C@H]2C[C@H](N=[N+]=[N-])[C@@H](CO)O2)c(=O)[nH]c1=O
inactive: [25] 0.0606 | [26] 0.0603 | [14] -0.108 | [17] 0.183 | [18] 0.0909 | [19] 0.12 | [20] 0.103 | [27] 0.0992 | [28] 0.0558
active: [13] -0.142 | [15] -1.07 | [16] -0.798

C[C@H]1O[C@@H](n2cc(F)c(=O)[nH]c2=O)[C@H](O)[C@@H]1O
active: [13] -0.21 | [15] -1.24 | [19] -0.257 | [27] -2.97 | [28] -0.654
inactive: [25] 0.0333 | [26] 0.0231 | [14] 0.08 | [17] -0.00269 | [18] 0.0834 | [16] -0.0424 | [20] 0.0331

CCCCCOC(=O)Nc1nc(=O)n([C@@H]2O[C@H](C)[C@@H](O)[C@H]2O)cc1F
inactive: [1] 0.057 | [2] 0.111 | [3] 0.147 | [4] 0.143 | [5] 0.154 | [6] 0.121 | [7] 0.179 | [8] 0.14 | [9] 0.166 | [10] 0.0924 | [11] 0.195 | [12] 0.124

Source: the supplement of paper PMC6089552
